For 20 molecules, growth inhibition, inhibition and outcome results are on record in PubChem BioAssay.

Assay [1] in a line: antimalarial activity against Dd2 strain (AID 2302;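 active = growth inhibition above 50% at the single 2 µM test dose, taken to imply half-maximal potency below 2 µM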;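 note: 0% = DMSO untreated growth and 100% = chloroquine plus artemisinin killed control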). To be noted: P. falciparum Dd2 in RBCs, LDH growth readout, 72 h; at 2 µM; active compounds read high.
The nature of assay [2]: human hepatoma cell viability loss – ATP luminescence, cytotoxicity control for P. falciparum antimalarial project, primary screen (AID 2303;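 active = inhibition above 50%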;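 note: 0% = DMSO wells and 100% = digitonin-killed cells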). To be noted: HepG2 viability, 24-48 h, at 10 µM, active compounds read high.
Assay [3] has as its target L-lactate dehydrogenase (Plasmodium falciparum (isolate CDC / Honduras)) (UniProt Q27743). The assay can be described thus: PfLDH activity inhibition – cell lysate, 3D7 strain, counter-screen for P. falciparum growth inhibition project (AID 2304).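 Note: 0% = vehicle and 100% = reference inhibitor.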 To be noted: P. falciparum 3D7 crude extract, LDH APAD/NBT absorbance; at 2 µM; active compounds read high. (In general: A counterscreen serves to expose hits that act by an unwanted route or on another target.)

A short description of assay [4]: inhibition of 3D7 malaria parasite growth – strain 3D7 (AID 2306).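 Note: 0% = DMSO wells and 100% = chloroquine plus artemisinin control wells.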 To be noted: P. falciparum 3D7 erythrocytic growth, LDH absorbance, 72 h; at 2 µM; active compounds read high.
Assay [5] concerns the target Calcium-dependent protein kinase 1 (Plasmodium falciparum (isolate 3D7)) (UniProt P62344). The assay is described as follows: PfCDPK1 kinase inhibitors, biochemical, TCAMS library (AID 1159585; cut-off not given, nearly all actives have IC50 up to about 0.98 µM;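 note: inhibitors leave more ATP so luminescence rises with inhibition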). To be noted: recombinant PfCDPK1, Kinase-Glo ATP depletion luminescence. A general note: Kinase-Glo reads ATP consumption through a luciferase reaction.
Assay [6] addresses Plasmodium falciparum protein kinase 6 (PK6, PF3D7_1337100) (UniProt Q8IDW1). The assay is described as follows: PfPK6 kinase inhibitors, biochemical, TCAMS library (AID 1159586). To be noted: recombinant PfPK6, Kinase-Glo ATP depletion luminescence.
Assay [7] concerns the target Protein kinase 7 (PK7), Plasmodium falciparum 3D7 (PF3D7_0213400) (UniProt Q7YTF7). The assay is described as follows: inhibition of Plasmodium PK7 catalytic activity – biochemical, TCAMS antimalarial set, Kinase-Glo luminescence (AID 1159587). To be noted: recombinant PfPK7, Kinase-Glo ATP depletion luminescence.
In assay [8] the target is Calcium-dependent protein kinase 4 (Plasmodium falciparum (isolate 3D7)) (UniProt Q8IBS5). The assay is described as follows: PfCDPK4 kinase inhibitors, biochemical, TCAMS library (AID 1159588; cut-off not given, nearly all actives have IC50 up to about 0.91 µM). To be noted: recombinant PfCDPK4, Kinase-Glo ATP depletion luminescence.

Structures are written as SMILES. Unmarked numbers belong to inactive results. For some of these results: Potency and affinity values are given separately. Activity calls are given as the source filed them. Unless noted, the rule behind the calls is not given here.

Calcium-dependent protein kinase 4 (Plasmodium falciparum (isolate 3D7)), sequence (Q8IBS5 whole entry, looked up): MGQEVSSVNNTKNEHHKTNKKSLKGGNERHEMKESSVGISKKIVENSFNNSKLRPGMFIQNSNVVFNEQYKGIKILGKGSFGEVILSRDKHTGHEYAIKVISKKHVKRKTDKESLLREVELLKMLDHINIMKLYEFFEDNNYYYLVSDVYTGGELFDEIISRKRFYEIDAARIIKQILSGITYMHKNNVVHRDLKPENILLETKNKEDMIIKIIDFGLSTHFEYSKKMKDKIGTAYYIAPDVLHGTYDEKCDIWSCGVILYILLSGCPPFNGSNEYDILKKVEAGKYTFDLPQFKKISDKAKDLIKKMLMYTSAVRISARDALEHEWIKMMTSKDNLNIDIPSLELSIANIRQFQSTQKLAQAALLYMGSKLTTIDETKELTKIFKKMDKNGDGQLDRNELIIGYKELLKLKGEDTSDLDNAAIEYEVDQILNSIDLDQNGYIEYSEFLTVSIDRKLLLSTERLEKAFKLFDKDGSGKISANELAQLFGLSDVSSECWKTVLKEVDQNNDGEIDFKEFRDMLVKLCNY
Protein kinase 7 (PK7), Plasmodium falciparum 3D7 (PF3D7_0213400), sequence (Q7YTF7 1-343): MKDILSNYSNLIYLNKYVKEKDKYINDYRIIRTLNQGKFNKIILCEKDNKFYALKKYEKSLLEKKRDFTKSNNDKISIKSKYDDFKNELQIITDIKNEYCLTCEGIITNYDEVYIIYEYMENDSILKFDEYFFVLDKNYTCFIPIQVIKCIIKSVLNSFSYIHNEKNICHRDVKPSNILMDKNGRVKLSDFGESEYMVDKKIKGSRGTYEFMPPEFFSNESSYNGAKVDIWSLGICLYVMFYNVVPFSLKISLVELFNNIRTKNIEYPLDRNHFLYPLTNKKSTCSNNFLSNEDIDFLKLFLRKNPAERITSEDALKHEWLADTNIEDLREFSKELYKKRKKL
L-lactate dehydrogenase (Plasmodium falciparum (isolate CDC / Honduras)), sequence (Q27743 whole entry, looked up): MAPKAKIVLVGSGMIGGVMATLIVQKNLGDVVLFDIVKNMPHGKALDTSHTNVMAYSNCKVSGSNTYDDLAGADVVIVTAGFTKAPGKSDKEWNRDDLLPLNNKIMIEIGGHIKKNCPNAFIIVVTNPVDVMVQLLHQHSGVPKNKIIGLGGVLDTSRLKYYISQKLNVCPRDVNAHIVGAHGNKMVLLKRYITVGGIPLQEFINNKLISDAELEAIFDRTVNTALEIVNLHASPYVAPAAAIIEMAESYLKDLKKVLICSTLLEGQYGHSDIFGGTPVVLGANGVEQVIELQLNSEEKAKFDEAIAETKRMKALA
Plasmodium falciparum protein kinase 6 (PK6, PF3D7_1337100), sequence (Q8IDW1 1-305): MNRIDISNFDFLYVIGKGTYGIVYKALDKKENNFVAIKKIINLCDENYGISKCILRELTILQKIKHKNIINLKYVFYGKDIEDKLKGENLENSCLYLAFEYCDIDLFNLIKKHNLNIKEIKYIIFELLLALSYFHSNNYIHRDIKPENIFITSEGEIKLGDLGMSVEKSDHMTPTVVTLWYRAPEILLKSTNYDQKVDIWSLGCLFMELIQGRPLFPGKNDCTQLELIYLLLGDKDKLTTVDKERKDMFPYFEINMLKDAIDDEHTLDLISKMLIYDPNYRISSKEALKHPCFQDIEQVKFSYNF
Calcium-dependent protein kinase 1 (Plasmodium falciparum (isolate 3D7)), sequence (P62344 whole entry, looked up): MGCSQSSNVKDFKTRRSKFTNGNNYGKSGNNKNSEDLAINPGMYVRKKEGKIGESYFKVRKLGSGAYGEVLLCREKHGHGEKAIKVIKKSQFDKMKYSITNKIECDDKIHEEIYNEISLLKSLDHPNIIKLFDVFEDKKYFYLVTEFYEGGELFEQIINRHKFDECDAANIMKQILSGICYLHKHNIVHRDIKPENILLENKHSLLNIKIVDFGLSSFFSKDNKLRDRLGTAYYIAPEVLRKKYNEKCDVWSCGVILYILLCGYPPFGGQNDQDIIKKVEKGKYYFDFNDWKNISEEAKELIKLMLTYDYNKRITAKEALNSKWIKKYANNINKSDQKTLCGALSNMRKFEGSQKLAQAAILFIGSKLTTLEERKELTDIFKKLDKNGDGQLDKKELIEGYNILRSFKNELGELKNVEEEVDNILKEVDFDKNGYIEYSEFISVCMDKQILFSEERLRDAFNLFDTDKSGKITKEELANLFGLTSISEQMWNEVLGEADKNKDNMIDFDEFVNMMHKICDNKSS

What is called inhibition is the drop in the measured response relative to a control, in per cent. For the molecule `O=C(/C=C/c1ccc(Cl)c(Cl)c1)NCCCCCN1CCC(NC(=O)c2ccc(F)cc2)CC1`, the growth inhibition was 13% in assay [1] and 102% (active) in assay [4]. Besides, the results for the inhibition in assay [2] and in assay [3] were 14% and -1%, respectively. Also, the result in assay [5], in assay [6], in assay [7] and in assay [8] was inactive.

Regarding `CCCC(CNCc1cccc(SC(F)(F)F)c1)CNc1cc(=O)c2ccccc2[nH]1` (stereo not given), the growth inhibition in assay [1] is 87% (active); in assay [4], 101% (active). For the same molecule, the inhibition in assay [2] and in assay [3] was 5% in each case. In addition, the outcome in assay [5], in assay [6], in assay [7] and in assay [8] was inactive.

For the molecule `COc1ccc(-c2nc3c4cc(I)ccc4c4ccccc4c3[nH]2)cc1`, the results for the growth inhibition in assay [1] and in assay [4] were 16% and 96% (active), respectively. For the same molecule, the figures for the inhibition in assay [2] and in assay [3] were 4% and -3%, respectively. For the same molecule, the outcome in assay [5], in assay [6], in assay [7] and in assay [8] was inactive.

Consider `O=C(C=Cc1ccc(-c2ccccc2)cc1)N1CCC(CCN2CCC(c3c[nH]c4ccccc34)CC2)CC1`, for which the growth inhibition in assay [1] was 16%; in assay [4], 87% (active). Besides, the inhibition in assay [2] is 44%; in assay [3], 2%. Moreover, the outcome in assay [5], in assay [6], in assay [7] and in assay [8] was inactive.

As to `COc1ccc2nc(C)cc(NN=Cc3ccccc3F)c2c1`, the growth inhibition in assay [1] and in assay [4] was 100% (active) throughout. Moreover, the inhibition was 3% in assay [2] and -4% in assay [3]. Further, the result in assay [5], in assay [6], in assay [7] and in assay [8] was inactive.

Consider `CCNC(=O)Nc1ccc(-c2ccc(-c3nc4c(C)cccc4[nH]3)s2)cc1`, for which the growth inhibition in assay [1] was 13%; in assay [4] it was 96% (active). The inhibition is 18% in assay [2] and -2% in assay [3]. In addition, the result in assay [5], in assay [6], in assay [7] and in assay [8] was inactive.

For `Cc1cnc(Nc2cccc(CCN3CCOCC3)c2)nc1NC(C)C`, the growth inhibition in assay [1] was 76% (active); in assay [4], 97% (active). In addition, the figures for the inhibition in assay [2] and in assay [3] were 53% (active) and 1%, respectively. For the same molecule, the outcome in assay [5], in assay [6], in assay [7] and in assay [8] was inactive.

Regarding `NC(N)=Nc1ccc(NC(=O)Nc2ccc(N=C(N)N)cc2)cc1`, the growth inhibition is 74% (active) in assay [1] and 85% (active) in assay [4]. For the same molecule, the inhibition in assay [2] is -5%; in assay [3], 1%. In addition, the result in assay [5], in assay [6], in assay [7] and in assay [8] was inactive.

Regarding `CC1CN=C(c2ccc(NC(=O)c3ccc(C(=O)Nc4ccc(C5=NCC(C)N5)cc4)cc3)cc2)N1` (stereo not given), the figures for the growth inhibition in assay [1] and in assay [4] were 100% (active) and 99% (active), respectively. Further, the figures for the inhibition in assay [2] and in assay [3] were 15% and -7%, respectively. Further, the outcome in assay [5], in assay [6], in assay [7] and in assay [8] was inactive.

Regarding `Cc1ccc(-n2cc(CNCC3CCN(CCO)CC3)c(-c3ccc(F)cc3)n2)cc1`, the growth inhibition in assay [1] was 18%; in assay [4], 91% (active). For the same molecule, the figures for the inhibition in assay [2] and in assay [3] were 29% and -1%, respectively. Moreover, the result in assay [5], in assay [6], in assay [7] and in assay [8] was inactive.

Consider `CCCCNC(=O)[C@H](CC1CCCCC1)NC(=O)c1ccc(O)c(-c2cccc(C(F)(F)F)c2)c1`, for which the growth inhibition in assay [1] was 86% (active); in assay [4], 98% (active). In addition, the inhibition is -8% in assay [2] and 0% in assay [3]. The result in assay [5], in assay [6], in assay [7] and in assay [8] was inactive.

For `Cc1c(C2CCN(CCCCNC(=O)c3ccc(-c4ccc(C#N)cc4)cc3)CC2)c2ccccc2n1CCO`, the growth inhibition in assay [1] is 99% (active); in assay [4], 96% (active). Besides, the figures for the inhibition in assay [2] and in assay [3] were 28% and 1%, respectively. Moreover, the result in assay [5], in assay [6], in assay [7] and in assay [8] was inactive.

As for `CCCCN(C(=O)c1ccccc1Cl)c1nnc(-c2ccccc2C)s1`, the growth inhibition in assay [1] was 86% (active); in assay [4], 90% (active). Also, the figures for the inhibition in assay [2] and in assay [3] were 12% and 0%, respectively. Besides, the result in assay [5], in assay [6], in assay [7] and in assay [8] was inactive.

For `O=C(N[C@@H](Cc1ccccc1)[C@H](O)CNCCC(F)(F)F)c1cccc(OCC2CC2)c1`, the growth inhibition in assay [1] was 95% (active); in assay [4], 98% (active). Besides, the figures for the inhibition in assay [2] and in assay [3] were 0% and -1%, respectively. For the same molecule, the outcome in assay [5], in assay [6], in assay [7] and in assay [8] was inactive.

For `COc1ccc2c(NN=Cc3ccccc3[N+](=O)[O-])ccnc2c1`, the growth inhibition in assay [1] was 97% (active); in assay [4], 102% (active). Moreover, the inhibition in assay [2] was 98% (active); in assay [3] it was -3%. In addition, the result in assay [5], in assay [6], in assay [7] and in assay [8] was inactive.

With `O=C(NC1CCN(CCCOc2ccnc3cc(Cl)ccc23)C1)c1ccc(Br)cc1` (stereo not given), the figures for the growth inhibition in assay [1] and in assay [4] were 87% (active) and 86% (active), respectively. For the same molecule, the inhibition in assay [2] is 21%; in assay [3], 2%. Besides, the outcome in assay [5], in assay [6], in assay [7] and in assay [8] was inactive.

`O=C(Nc1cccc(-c2cccc(-c3nc4ccc(C(F)(F)F)cc4[nH]3)c2)c1)c1ccc(=O)[nH]n1`: the growth inhibition in assay [1] was 26%; in assay [4], 103% (active). The results for the inhibition in assay [2] and in assay [3] were 63% (active) and 0%, respectively. In addition, the outcome in assay [5], in assay [6], in assay [7] and in assay [8] was inactive.

As for `CN(C)CCNCc1cccc(-c2cccc(-c3nc4ccccc4[nH]3)c2)c1`, the results for the growth inhibition in assay [1] and in assay [4] were 63% (active) and 101% (active), respectively. The inhibition in assay [2] is 7%; in assay [3] it was -3%. Further, the outcome in assay [5], in assay [6], in assay [7] and in assay [8] was inactive.

For `CC(C)Cn1c(Sc2ccc(C#N)c([N+](=O)[O-])c2)nnc1-c1ccccc1Cl`, the growth inhibition was 46% in assay [1] and 93% (active) in assay [4]. Also, the inhibition in assay [2] was 18%; in assay [3], 2%. For the same molecule, the outcome in assay [5], in assay [6], in assay [7] and in assay [8] was inactive.

With `O=C(Nc1cccc(OC2CCN(Cc3ccsc3)CC2)c1)c1ccc(C(F)(F)F)cc1`, the growth inhibition in assay [1] is 5%; in assay [4] it was 98% (active). For the same molecule, the inhibition in assay [2] is 25%; in assay [3] it was -2%. Also, the result in assay [5], in assay [6], in assay [7] and in assay [8] was inactive.
